Screening data as filed in PubChem BioAssay.
Only a sample is shown.
aSyn UTR act: Activators via SNCA 5'UTR binding, MLPCN. alpha-synuclein 5'UTR reporter, activators screen. activity score, % (tested at 7.5 µM), hits read low. 300,000 tested, 7.1% active; in the data active = activity score below about -60%
* = called active by the depositor.

SMILES	aSyn UTR act
Cc1ccc(-c2ocnc2C(=O)Nc2nc(C)cs2)cc1	-91*
CC(=O)Nc1nc2ccc(Br)cc2s1	-107*
O=C(N/N=C/c1ccc(Cl)cc1)C1CC12CCC2 (stereo not drawn)	-110*
COc1cc(NC(=O)CC(C)C)ccc1NC(=O)c1ccco1	-119*
O=C(/C=C/c1ccc[nH]1)c1ccccc1	-64*
CC(C)NC(=O)c1cc(-c2ccco2)on1	-139*
c1ccc(-c2nc(-c3cccnc3)n[nH]2)cc1	-85*
COCCNC(=O)c1cc2c(s1)-c1ccc(Cl)cc1SC2	-104*
Cc1sc(N/N=C/c2cccs2)nc1-c1ccccc1	-211*
COCC(C)n1c(C)cc(C(=O)CSc2nnnn2-c2ccc(O)cc2)c1C (stereo not drawn)	-82*
CCOC(=O)CNc1c(-c2ccc(OC)cc2)nc2ccc(Cl)cn12	-127*
CCOc1ccc(/C=C/C(=O)c2c(O)cc(C)oc2=O)cc1	-182*
O=C(c1ccc2ccccc2c1)N1CCN(Cc2ccccc2)CC1	-85*
CCNc1nc(-c2ccc(OC(F)F)cc2)c(C)s1	-72*
Cc1ccc2nc(-c3ccc(SCC(=O)Nc4ccc5c(c4)OCCO5)nc3)[nH]c2c1	-327*
C=CCc1c(C)nc(SC)nc1Nc1ccc(C(C)=O)cc1	-76*
COc1ccc(NC(=O)c2ccc(-c3ccccc3Cl)o2)cc1	-156*
COc1ccc(C2=NN(C(=O)CN3CCOCC3)C(c3nc4ccccc4[nH]3)C2)cc1 (stereo not drawn)	-72*
Cc1ccc(-c2nsc3c(N4CCC(C(N)=O)CC4)ncnc23)cc1	-99*
O=C(Oc1cccc(/C=N/NC(=O)c2ccccn2)c1)c1ccc([N+](=O)[O-])cc1	-100*
Cc1ccc(N/N=C/c2ccc(N3CCOCC3)cc2)cc1C	-96*
Nc1nc(CSCc2ccccc2)nc(N2CCOCC2)n1	-67*
CCCn1cnc2c(cnn2-c2ccc(F)cc2)c1=O	-115*
Cc1cccc2nc(=S)n(C(=O)c3ccco3)n12	-221*
O=[N+]([O-])c1cccnc1NCCc1c[nH]c2ccccc12	-123*
SMILES	aSyn UTR act
Cc1ccc(Cn2ccc(NC(=O)c3nn(C)cc3Cl)n2)cc1	-112*
Cc1nc(N)nc(N)c1/C=C/C(C)(C)c1ccc(Cl)cc1	125
O=c1c2[nH]c3ccccc3c2nc2n1CCCS2	-75*
COC(=O)c1oc2ccccc2c1N	-63*
O=C(CSc1nc2ccccc2[nH]1)Nc1nc(-c2ccc(Br)cc2)cs1	-76*
O=C(CSCc1ccccn1)Nc1ccccc1	-70*
Cn1c(=O)c(C(=O)NC2CCCCCCC2)c(O)c2ccccc21	-166*
Cc1ccc(-c2nn3c(C)nnc3s2)cc1N	-79*
CCc1ccc(OCC(=O)O/N=C(\N)c2ccccn2)cc1	-91*
Brc1ccccc1/C=N/Nc1ccccn1	-131*
CSCc1nc2sc(C(=O)Nc3nc(C)cs3)c(C)c2c(=O)[nH]1	-92*
C=CCNC(=O)COc1ccc(Br)cc1Cl	-103*
CCc1nc(-c2cc3ccc(C)cc3[nH]c2=O)no1	-84*
CCOc1ccc(NC(=S)NC(=O)/C=C/c2ccco2)cc1	-91*
CCn1ccnc1CNC(=O)c1ccc2oc(CCCc3ccccc3)nc2c1	-75*
Cc1ccc(NC(=O)/C=C/c2ccc([N+](=O)[O-])s2)cc1	-212*
O=C(COC(=O)CNC(=O)c1ccccc1)Nc1nc(-c2ccccc2)cs1	-71*
Nc1ccc(-c2cc3ccccc3oc2=O)cc1	106
C=CCNC(=S)N/N=C/c1ccc(-c2ccc(OC)cc2)o1	-62*
CCOc1ccc(N(CC(=O)Nc2ccccc2OCC)S(=O)(=O)c2c(C)noc2C)cc1	95
CCOc1ccc(OCc2ccc(C(=O)Nc3cccnc3)o2)cc1	-81*
Cc1ccc(C(=O)COc2ccccc2N2C(=O)c3ccccc3C2=O)cc1	-127*
O=C(/C=C/c1c[nH]c2ccccc12)c1ccccc1	-330*
Cc1oc(-c2ccc(Cl)cc2)cc1C(=O)O	-83*
CCS(=O)(=O)c1nc(S(=O)(=O)c2ccc(C)cc2)c(N2CC(C)OC(C)C2)s1 (stereo not drawn)	-105*
SMILES	aSyn UTR act
COc1ccccc1NC(=O)Nc1ccc2c(c1)OCCO2	-131*
O=C(/C=C/c1ccco1)NC(=S)Nc1nc(-c2ccc3ccccc3c2)cs1	-94*
COc1ccc(OC)c(S(=O)(=O)ON2C(=O)c3ccccc3C2=O)c1	-90*
CC1=CN2C(=N)/C(=C/c3ccc(C)o3)C(=O)N=C2S1	-80*
O=C(Nc1ccc2nc3n(c(=O)c2c1)CCCCC3)c1c(F)ccc([N+](=O)[O-])c1F	85
COC(=O)C[C@](O)(CCCC(C)(C)O)C(=O)O[C@@H]1C(OC)=C[C@]23CCCN2CCc2cc4c(cc2[C@H]13)OCO4	127
Cc1cccc(NC(=O)c2cnc3sccn3c2=O)c1	-74*
CCn1c(C)nc2cc(-c3nc4n(n3)Cc3ccccc3-4)ccc21	87
COc1ccccc1C(=O)O/N=C(\N)c1ccc(Cl)cc1	-264*
Cc1cc(C)c2nc(NCc3ccccc3O)sc2c1	-118*
CCN1CCN(C(CNC(=O)c2ccc3c(c2)OCO3)c2cccnc2)CC1 (stereo not drawn)	-69*
CC(/C=N/NC(=O)c1cccc(F)c1)=C\c1ccccc1	-254*
CCC(C)c1ccc(NC(=O)c2cccnc2)cc1 (stereo not drawn)	-269*
CC(=O)c1cccc(NS(=O)(=O)c2ccc3c(c2)N(C(C)=O)CCO3)c1	-70*
CCCNC(=O)c1ccc2c(=O)c(O)c(-c3ccc(C)cc3)[nH]c2c1	69
Cc1nnc(NC(=O)c2ccc3ccccc3c2)s1	-145*
CCOc1cccc2cc(-c3cn4cc(C)ccc4n3)c(=O)oc12	-83*
COc1cc(C)ccc1OCCOc1c(C)cccc1Cl	-108*
C/C(=N\Nc1cccc(C(F)(F)F)c1)c1ccc(O)cc1	-76*
Cc1ccc(C(=O)/C=C/Nc2cccc(O)c2)cc1	-194*
COc1ccc(NC(=O)/C(C#N)=C\c2cc(C)n(-c3ccc4c(c3)OCO4)c2C)cc1	-107*
O=C(Nc1ccccc1)c1ccc2ccccc2n1	-178*
O=C(Nc1ccc([N+](=O)[O-])cc1)c1cc(Cl)sc1Cl	-76*
CCOc1ccc(NS(=O)(=O)c2cc(OC)ccc2OC)cc1	-91*
CC(=O)Nc1ccc(C(=O)NCCc2ccccc2)cc1	-131*
SMILES	aSyn UTR act
Cc1cccc(CSc2ccc(-c3ccco3)nn2)c1	-174*
CN(C)c1ccc(C(=O)OCc2ccccc2)cc1	-74*
COc1cccc(NC(=O)Nc2ccc(Br)cn2)c1	-192*
COc1ccc(C(=O)Nc2nc3cc4c(cc3s2)OCCO4)c(OC)c1	-63*
CCCCNc1nc(N)nc(-c2cc(Cl)ccc2O)n1	-67*
CCc1nc(NC(C)(C)C)c2cnn(-c3ccccc3)c2n1	-129*
O=c1c(-c2cc3ccccc3o2)[n+]([O-])c2ccccc2n1OCc1ccccn1	-174*
Cc1c(C(=O)NCCCN2CCOCC2)oc2c1C1(CCC2)SCCS1	-70*
NNC(=O)c1ccc(COc2ccc3ccccc3c2)cc1	-76*
O=C(Nc1cccnc1Cl)c1cc(-c2ccco2)on1	-80*
CCN1CCN(C(=O)c2ccc(-c3nc4ccccc4s3)s2)CC1	-66*
CC(=O)c1cc(NC(=O)c2ccc(C)cc2)c(=O)oc1C	-117*
O=C(N/N=C1\CCCc2ccccc21)c1ccc([N+](=O)[O-])cc1	-82*
Cc1[nH]c2ccccc2c1C(=O)NS(=O)(=O)Nc1ccc(Cl)cc1	-82*
